# Data published in PubChem BioAssay AID1347434 (National Center for Advancing Translational Sciences (NCATS), 2020).
# “And” between values parts separate entries of the source, which are not always exact repeats. Identical values can stand only once. The whole screen tested about 1,200 compounds, of which about 30 (2%) were called active. Roughly 23% stayed inconclusive and do not appear here. Calls follow the shape of the dose curve; as a rule, active = well fitted inhibition curve with a large enough effect; inconclusive = small, poorly fitted or top-dose-only effect; inactive = flat fitted curve, though single readings scatter. What follows is part of a selection rich in actives, with near analogues and random picks from the rest. A call without a number means that no potency is given here.
# Molecular target: Single-stranded DNA cytosine deaminase (Homo sapiens) (UniProt Q9GZX7)
# Sequence (Q9GZX7 whole entry, looked up): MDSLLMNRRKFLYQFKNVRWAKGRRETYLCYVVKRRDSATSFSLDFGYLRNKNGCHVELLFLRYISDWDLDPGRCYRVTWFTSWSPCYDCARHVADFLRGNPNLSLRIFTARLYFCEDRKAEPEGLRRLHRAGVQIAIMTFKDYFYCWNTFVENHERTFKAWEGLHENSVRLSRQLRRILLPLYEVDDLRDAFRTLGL
# Experiment: Confirmatory qHTS assay for inhibitors of Activation Induced Cytidine Deaminase (AID): AID signals
# Settings: recombinant AID, FRET deamination/UDG coupled fluorescence, 4 h; series mostly up to 115 µM
# Text: Assay Provider (PI) Patricia Gearhart Ph.D. National Institute on Aging National Institute of Health (NIH), Bethesda, MD Assay Provider (PI) Rahul Kohli Ph.D. Perelman School of Medicine University of Pennsylvania, Philadelphia, PA Activation-Induced Deaminase (AID) is a cytosine deaminase which converts cytosine into uracil within stretches of ssDNA. The presence of uracil in DNA initiates a cascade of mutagenic DNA repair to introduce point mutations and DNA double strand breaks. Specific targeting of AID to the immunoglobulin heavy chain loci (Igh) promotes mutagenesis in the antibody variable region for somatic hypermutation (SHM) or switch regions leading to class switch recombination (CSR). However, AID also plays a role in accumulating unnecessary mutations across the genome. Mis-targeting of AID results in the initiation of tumor development and leads to greater drug resistance among cancer cells when continually expressed. To identify an AID inhibitor, a small molecule library will be screened in collaboration with NCATS core facility at NIH. To confirm biological function, inhibitors will be examined in an in vitro murine B-cell activation assay and subsequent secondary validation screens. Top molecules will be further screened to identify inhibitory efficacy against a wild type primary splenocytes assay. Using these approaches, we hope to identify a small molecule with great efficacy and low toxicity for use as a molecular probe to further characterize AID's intricacies, or even as a therapeutic. A FRET based analysis of cytosine deamination, was developed to identify potential inhibitors of AID catalytic activity. This screen has two signal output, Read 1 evaluates the AID inhibition response. The second readout (Read 2) evaluates UDG response and is uses as a counterscreen to exclude false positive inhibitors. Inhibition in AID and inactivity in the UDG signal is the desired outcome for this assay.
# PROTOCOL TABLE SEQUENCE No. (e.g., 1, 2, 3, etc.); […] (e.g., Cells, Incubation, Reagent, etc.); VALUE; DESCRIPTION 1a; Reagent; 3 uL; [4/3x] 1 uM AID/2.67 U/mL UDG 1b; Reagent; 3 uL; 2 U/mL UDG 1c; Reagent; 3 uL; 1 uM AID 2a; Compound; 46 nL; Follow-up plates (0.64 uM - 10 mM) 2b; Control; 46 nL; ATA (16.4 nM - 10 mM) 3; Time; 10 min; incubation at room temperature 4; Reagents; 1 uL; [4x] 250 nM DJC20 / 250 nM DJC23 [Substrate] 5; Time; 4 hr; incubation at room temperature 6; Reagent; 4 uL; [2x] 250 mM NaOH 7; Time; 15 sec; centrifuge at 1000 rpm 8; Time; 30 min; incubation at room temperature 9a; Detection; fluorescence (Read 1: AID); EnVision (PerkinElmer) plate reader, 540 excitation and 590 emission filters 9b; Detection; fluorescence (Read 2: UDG); EnVision (PerkinElmer) plate reader, 560 excitation and 665 emission filters NOTES (numbers refer to sequence above) 1a; Reagents were dispensed in a medium-binding black solid-bottom Greiner plates (789176F) using a BioRptr liquid dispenser. Dispense 3 uL of [4/3x] 1 uM AID (provided by Kohli lab) and [4/3x] 2 U/mL UDG (NEB M0280L) into columns 1, 2, 5 to 48. 1b; Dispense 3 uL of [4/3x] 2 U/mL UDG into column 3. 1c; Dispense 3 uL of [4/3x] 1 uM AID into column 4. 2a; Compound ([…] [uM]: 0.64; 3.2; 16; 80; 400; 2,000; 10,000; 20,000) double pin-transferred (Dip Factor = 2) using the Kalypsys (Wako USA) pintool equipped with a 1536 pinhead for a final concentration range of 7.32 nM - 114 uM. 2b; 10 mM Aurintricarboxylic Acid (Sigma A1895) (ATA, 8-point, n = 2, 1:2.5 dilution in column 2) double pin-transferred (Dip Factor = 2) using the Kalypsys (Wako USA) pintool equipped with a 1536 pinhead for a [final] range of 186 nM - 114 uM. 3; Room temperature incubation. 4; Dispense 1 uL of substrate mixture from the Kohli lab [4x] […] DJC20 and [4x] 250 nM DJC23 into columns 1 to 48 . 5; Room temperature incubation. 6; Dispense 4 uL of […] [2x] 250 mM NaOH into columns 1 to 48. 7; Centrifugation step to remove bubbles. […]
# Potency is read from the fitted curve at half-maximal effect.
row,SMILES,Potency
1,Cc1ccc(Nc2c3c(nc4nc(-c5cccs5)nn24)CCCC3)cc1F,inactive
2,CCc1ccc(CNC(=O)c2ccc(CSc3nc4ccncc4n3Cc3ccccc3)cc2)cc1,inactive
3,O=C(CSc1nc2ccccc2nc1Cc1ccccc1)Nc1ccccc1C(F)(F)F,inactive
4,CC1(C)CCC2=C(O1)c1ccccc1C(=O)C2=O,7.08 µM (active)
5,Cc1nc2nc(SCC(=O)NCc3ccccc3)nn2c(C)c1Cc1ccccc1Cl,inactive
6,CC(C)(C)OC(=O)N1CCC(c2c(C(=O)NCCN3CCC(Cc4ccccc4)CC3)cnn2-c2ccccc2)CC1,inactive
7,CCn1c(SCc2ccc(F)cc2Cl)nc(=O)c2c(C(=O)OC)cc(C3CC3)nc21,inactive
8,COc1ccccc1N1CCN(C(=O)c2cc3ccc4ccc(C)[nH]c4c3n2)CC1,inactive
9,Cc1ccc(-c2ccc(=O)n(CC(=O)Nc3ccc(C)cc3Cl)n2)cc1,inactive
10,COc1ccc(NCc2nc3ccccc3n2CCOc2ccccc2C)cc1,inactive
11,COc1cc(Cl)c(C)cc1NC(=O)CSc1ncc(S(=O)(=O)c2ccc(C(C)(C)C)cc2)c(=O)[nH]1,inactive
12,CCN1C(=O)c2ccccc2S(=O)c2ccc(C(=O)N3CCN(c4cccc(C)c4)C(C)C3)cc21 (stereo not given),inactive
13,CCOC(=O)C1=C(CN(CC)Cc2ccccc2)NC(=O)NC1c1ccc(OC(C)C)cc1 (stereo not given),inactive
14,COC(=O)c1cc(Cl)ccc1NC(=O)CSc1ncc(S(=O)(=O)c2ccc(Br)cc2)c(=O)[nH]1,inactive
15,COc1ccc(CNCCC(c2ccccc2)c2ccc3c(c2)OCO3)cc1 (stereo not given),inactive
16,Clc1ccc(-c2noc3ncnc(NCCCN4CCN(c5ccccc5)CC4)c23)cc1,inactive
17,Cc1cccc(N(CC(=O)NCCSCc2cccc(Cl)c2)S(=O)(=O)c2ccccc2)c1C,inactive
18,CC(=O)[C@]1(O)Cc2c(O)c3c(c(O)c2[C@@H](O[C@H]2C[C@H](N)[C@H](O)[C@H](C)O2)C1)C(=O)c1ccccc1C3=O,5.62 µM (active)
19,CCOc1ccc(-c2nn(-c3ccccc3)cc2C2NC(=O)NC(C)=C2C(=O)OC(C)C)cc1C (stereo not given),inactive
20,O=c1cc2nc(-c3cccs3)nc(SCCOc3ccc(Cl)cc3)n2[nH]1,inactive
21,CCN(CC)CCNC(=O)c1ccc2c(=O)n3nc(Nc4ccccc4OC)sc3nc2c1,inactive
22,COc1ccc2c(c1)Cc1sc(NC(=O)c3cccc(C)c3)nc1-2,inactive
23,CCc1ccc(OCC(=O)N(Cc2ccc(Cl)cc2)C2CCS(=O)(=O)C2)cc1 (stereo not given),inactive

row,SMILES,Potency
1,CCOc1ccc(CN2CCc3nc(Nc4ccc(OC)cc4OC)ncc3C2)cc1,inactive
2,COc1ccc(CCNC(=O)c2c[nH]n3c(=O)c(Cc4ccccc4Cl)c(C)nc23)cc1OC,inactive
3,Cc1cccc(N2CCN(C(=O)C3CCN(c4ncnc5c4nc4n5CCCCC4)CC3)CC2)c1C,inactive
4,CCN(CC)C(=O)CSc1nc(-c2ccccc2F)nc2c1Cc1c(CO)cnc(C)c1O2,inactive
5,CC1CCN(S(=O)(=O)c2ccc3c(c2)c(=O)c(C(=O)NC(C)c2ccccc2)cn3C)CC1 (stereo not given),inactive
6,Cc1cccc(N2CCN(C(=O)C(C)n3nc(C)n4c(cc5occc54)c3=O)CC2)c1C (stereo not given),inactive
7,Cc1ccc(-c2nc(C(=O)N3CCN(c4ccccc4)CC3)c3n2CCCCC3)cc1,inactive
8,CCc1ccc(-n2c(SCc3nc(-c4cc(OC)ccc4OC)no3)nnc2-c2ccccc2)cc1,inactive
9,CCn1cc2nc(SCC(=O)Nc3ccccc3C(F)(F)F)n(Cc3ccc(C)cc3)c(=O)c2n1,inactive
10,Cc1cccc(Cn2c(=O)n3nc(-c4ccccc4)nc3c3ccccc32)c1,inactive
11,O=C(NCCc1ccccc1)c1nc(-c2ccc(Cl)cc2)n2c1CCCCC2,inactive
12,CCOc1ccc(-c2noc(CSc3nnc(Cc4ccccc4)n3-c3ccc(F)cc3)n2)cc1,inactive
13,COc1ccc(CCN2CCC(CNC(=O)c3cnn(-c4ccccc4)c3C3CCN(C(=O)OC(C)(C)C)CC3)CC2)cc1,inactive
14,Cc1ccc(C)c(N2CCN(CCCNc3ncnc4onc(-c5ccc(Cl)cc5)c34)CC2)c1,inactive
15,O=C(NCCn1cc(SCc2ccc(C(F)(F)F)cc2)c2ccccc21)c1cccs1,inactive
16,CC1CCCCN1C(=O)CSc1nc2ccccc2nc1Cc1ccccc1 (stereo not given),inactive
17,COC(=O)c1ccc(OCC2c3cc(OC)c(OC)cc3CCN2C(=O)c2cccc(C)c2)cc1 (stereo not given),inactive
18,Cc1cc(Nc2cccc(F)c2)n2nc(-c3ccco3)nc2n1,inactive
19,CCCCCCCCc1ccc(-c2ccc(C(=O)O)cc2)cc1,35.5 µM (active)
20,COc1ccc(CCN2CCC(CNC(=O)c3cnn(-c4cccc(Cl)c4)c3C3CCN(C(=O)OC(C)(C)C)CC3)CC2)cc1,31.6 µM (active)
21,Cc1cccc(-n2ccnc2SCC(=O)Nc2cccc3ccccc23)c1,inactive
22,CC(C)(C)c1ccc(C(=O)N2CCCC(c3nc4c(nnn4Cc4cccc(F)c4)c(=O)[nH]3)C2)cc1 (stereo not given),inactive
23,CCc1nnc2c(N3CCN(c4cccc(C)c4)C(C)C3)nc3ccccc3n12 (stereo not given),inactive

row,SMILES,Potency
1,Cn1c(=O)c2c(-c3ccc(Br)cc3)n(CCc3ccccc3)cc2n(C)c1=O,inactive
2,COc1ccc2c(C)cc(SCC(=O)Nc3nsc(-c4ccc(C(C)(C)C)cc4)n3)nc2c1,inactive
3,Cc1cc(OCCCSc2nc(-c3ccc(C(C)(C)C)cc3)nc3cc(=O)[nH]n23)ccc1Cl,31.6 µM (active)
4,Cc1ccc(C(=O)Nc2ccccc2C(=O)O)cc1S(=O)(=O)N1CCCCCC1,inactive
5,CCOC(=O)CSc1nnc2n(-c3ccccc3)c(=O)c3c4c(sc3n12)CC(C(C)(C)C)CC4 (stereo not given),inactive
6,COc1ccc(-c2nc(CSCC(=O)N3CCN(c4cccc(C)c4C)CC3)c(C)o2)cc1OC,inactive
7,Cc1ccc(C)c(CN2C(=O)c3ccccc3S(=O)c3ccc(C(=O)N4CCC(C)CC4)cc32)c1 (stereo not given),inactive
8,N#C/C(=C\c1ccc(-c2cc(Cl)ccc2Cl)o1)C(=O)Nc1ccccc1C(=O)O,28.2 µM (active)
9,Cc1cccc(NC(=O)CCn2nc(-c3ccccc3)c3ccccc3c2=O)c1,inactive
10,CN(c1ncnc2onc(-c3cccc(Cl)c3)c12)C1CCCCC1,inactive
11,N#C/C(=C\c1ccc(-c2ccc(Cl)c(C(=O)O)c2)o1)c1nc2ccccc2[nH]1,inactive
12,CCn1cc(C(=O)NCCCOC(C)C)c(=O)c2cc(S(=O)(=O)N(C)C3CCCCC3)ccc21,inactive
13,CCn1nc(C)c2c(-c3ccccc3)cc(=O)n(C(C)C(=O)NCc3ccccc3OC)c21 (stereo not given),inactive
14,Cc1cccc(N2CCN(C(=O)c3sc4nc5n(c(=O)c4c3C)CCC5)CC2C)c1 (stereo not given),inactive
15,CC(C)(C)c1ccc(S(=O)(=O)c2cnc(SCC(=O)Nc3ccc(F)c(Cl)c3)[nH]c2=O)cc1,35.5 µM (active)
16,CCOc1ccc(-c2nn(-c3ccccc3)cc2C2NC(=O)NC(C)=C2C(=O)OC(C)C)cc1 (stereo not given),inactive
17,C=CCc1ccccc1OCCSc1nc(-c2ccc(C(C)(C)C)cc2)nc2cc(=O)[nH]n12,inactive
18,CN1CCN(c2nc3c(S(=O)(=O)c4ccc(Cl)cc4)nnn3c3ccsc23)CC1,inactive
19,Cc1cccc(N2CCN(C(=O)C3CCCN(C(=O)c4cc5sccc5n4C)C3)CC2)c1C (stereo not given),inactive
20,CCOC(=O)c1c(C)n(-c2ccccc2)c2ccc(OC(=O)c3ccccc3NC(=O)C(C)(C)C)cc12,inactive
21,COc1ccc(-n2c(-c3ccc(C)cc3)cc3c2CC(C)(C)CC3=O)c(OC)c1,inactive
22,COc1cccc(-c2nc(CS(=O)CC(=O)N3CCN(c4cccc(C(F)(F)F)c4)CC3)c(C)o2)c1 (stereo not given),inactive
23,COc1ccc(OC)c(Nc2sc(C(=O)c3ccccc3)c(N)c2S(=O)(=O)c2ccccc2)c1,inactive

row,SMILES,Potency
1,O=C(Cc1ccccc1F)N1CCC(c2nc3c(nnn3Cc3cccc(Cl)c3)c(=O)[nH]2)CC1,inactive
2,O=C(CCCCCn1c(=O)[nH]c2ccccc2c1=O)NCc1ccc(Cl)cc1,inactive
3,Cc1ccc(C)c(N2CCN(C(=O)Cn3nc(Cc4cccnc4)c4ccccc4c3=O)CC2)c1,inactive
4,CCOc1ccc(CCNC(=O)c2nc(-c3cccc(F)c3)n3c2CCCCC3)cc1OCC,inactive
5,Cc1ccc(C)c(N2CCN(CCCNC(=O)c3cnn(-c4ccc(F)cc4)c3C3CCN(C(=O)OC(C)(C)C)CC3)CC2)c1,inactive
6,COc1ccc(S(=O)(=O)N(CC(=O)NC(C)c2ccccc2)c2ccc(C)cc2)cc1OC (stereo not given),inactive
7,CC(C)(Sc1ccc(CCN(CCCCC2CCCCC2)C(=O)NC2CCCCC2)cc1)C(=O)O,31.6 µM (active) and 112 µM (active)
8,COc1ccc(-c2coc3c2c(C)cc2oc(=O)c(CC(=O)O)c(C)c23)cc1,50.1 µM (active)
9,CCN(C(=O)Cn1c(SCC(=O)Nc2ccc(OC)cc2)nc2ccccc21)c1cccc(C)c1,inactive
10,COC(=O)c1ccc(Cl)cc1NC(=O)Nc1nnc(N(C)Cc2ccccc2)s1,inactive
11,COc1ccc(C(C)=O)cc1CSc1nc(NCCc2ccccc2)c2ccccc2n1,inactive
12,COc1ccc(CN(Cc2ccco2)C(=O)COc2ccc(Cl)cc2C)cc1,inactive
13,Cc1ccccc1NC(=O)c1ccc(N(Cc2ccccc2)S(C)(=O)=O)cc1,inactive
14,Cc1ccc(C)c(N2CCN(C(=O)c3ccc(CS(=O)(=O)c4ccc(Br)cc4)o3)CC2)c1,inactive
15,Nc1ccc2oc(Cc3ccc(Cl)cc3)nc2c1,inactive
16,O=C(CSc1nc(-c2ccc(F)cc2)nc2c1Cc1ccccc1O2)Nc1cccc(C(=O)O)c1,31.6 µM (active)
17,Cc1ccc2nc(Cl)c3cc(C(=O)N4CCCCC4C)sc3c2c1 (stereo not given),inactive
18,Cc1nc2nc(SCC(=O)N(C)Cc3ccccc3)nn2c(C)c1Cc1ccccc1Cl,inactive
19,CCCCn1c(CNC(=O)C23CC4CC(CC(C4)C2)C3)nnc1SCC(=O)Nc1ccc(C)cc1,inactive
20,CCCN(CCC)C(=O)Cn1c(=O)n(Cc2ccc(C(=O)NCCc3ccc(OC)c(OC)c3)cc2)c(=O)c2ccccc21,inactive
21,CCOC(=O)c1ccc(N2C(=O)c3[nH]nc(-c4ccccc4)c3C2c2ccc(CC)cc2)cc1 (stereo not given),inactive
